# PubChem BioAssay AID2283109 (EPA ToxCast)
# Where “and” joins values, the source holds several entries; their conditions need not be identical. Identical values can stand only once. Calls of active or inactive are those of the source. The calls were made as follows: active = hit-call score of the fitted dose curve at least 0.9, where 1 is the maximum; inactive = score below 0.9.
# Target: human CYP3A5, CYP3A5 (gene 1577) (UniProt P20815)
# Assay: NVS_ADME_hCYP3A5: NovaScreen (NVS) CYP450-related Enzyme Activity (ADME) Assay for human CYP3A5
# Experimental: NVS_ADME_hCYP3A5 is a biochemical, single-readout assay that uses extracted gene-proteins in a cell-free assay. Measurements were taken 0.5 hour after chemical dosing in a 96-well plate.NVS_ADME_hCYP3A5 is one of one assay component(s) measured or calculated from the NVS_ADME_hCYP3A5 assay. It is designed to make measurements of enzyme activity, a form of enzyme reporter, as detected with fluorescence intensity signals by Fluorescence technology.Data from the assay component NVS_ADME_hCYP3A5 was analyzed into 1 assay endpoint. This assay endpoint, NVS_ADME_hCYP3A5, was analyzed in the positive analysis fitting direction relative to Acetonitrile as the negative control and baseline of activity. Using a type of enzyme reporter, loss-of-signal activity can be used to understand changes in the enzymatic activity as they relate to the gene CYP3A5. Furthermore, this assay endpoint can be referred to as a primary readout, because this assay has produced […] where this one serves a enzymatic activity function. To generalize the intended target to other relatable targets, this assay endpoint is annotated to the cyp intended target family, where the subfamily is xenobiotic metabolism. […]
# Sequence of human CYP3A5, CYP3A5 (gene 1577) (P20815 whole entry, looked up): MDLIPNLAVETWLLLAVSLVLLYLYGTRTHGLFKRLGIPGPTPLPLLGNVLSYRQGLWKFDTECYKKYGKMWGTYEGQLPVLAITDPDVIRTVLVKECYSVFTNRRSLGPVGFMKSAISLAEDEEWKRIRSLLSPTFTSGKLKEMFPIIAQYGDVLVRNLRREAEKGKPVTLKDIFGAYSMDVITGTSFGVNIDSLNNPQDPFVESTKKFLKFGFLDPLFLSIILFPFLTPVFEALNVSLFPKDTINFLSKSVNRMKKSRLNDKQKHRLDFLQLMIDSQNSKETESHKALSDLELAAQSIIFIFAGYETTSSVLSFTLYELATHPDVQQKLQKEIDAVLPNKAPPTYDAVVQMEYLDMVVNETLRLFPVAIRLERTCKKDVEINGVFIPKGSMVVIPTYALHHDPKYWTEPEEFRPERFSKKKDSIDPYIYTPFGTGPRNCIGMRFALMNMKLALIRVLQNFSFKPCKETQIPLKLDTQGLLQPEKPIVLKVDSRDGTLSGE
smiles,measurement,value
C#C[C@]1(O)CC[C@H]2[C@@H]3CCc4cc(O)ccc4[C@H]3CC[C@@]21C,AC50,1.84 µM (active) and 3.89 µM (active) and 1.71 µM (active)
